{
  "source": "PubChem BioAssay (NCATS)",
  "note": "Inconclusive results are not listed. A call without a number means that no potency is given here. The source made the active and inactive calls. Calls come from the whole dose curve; as a rule, active = well fitted inhibition curve with a large enough effect; inconclusive = small, poorly fitted or top-dose-only effect; inactive = flat fitted curve, though single readings scatter.",
  "data": [
    {"test_system": "SC27B", "assay": "qHTS profiling for inhibitors of Plasmodium falciparum proliferation (AID 504749); note: nearly all actives have a fitted effect of over 60% in size", "conditions": "P. falciparum in erythrocytes, SYBR Green DNA, 72 h; series mostly up to 28.7 µM", "procedure,_shortened": "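Each compound contacts P. falciparum-infected red blood cells for 72 h at 37 C; lysis buffer (Tris, EDTA, saponin, Triton X, SYBR Green I) is added and fluorescence measured next morning; values normalized to controls.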", "values": [
      {"smiles": "O=C(O)Cc1cccc2ccccc12", "Potency": "inactive"},
      {"smiles": "CCN(CC)C(=O)c1ccc(O)c(OC)c1", "Potency": "inactive"},
      {"smiles": "CCCCC1C(=O)N(c2ccccc2)N(c2ccccc2)C1=O", "Potency": "inactive"},
      {"smiles": "O=C1Nc2ccc(Cl)cc2C(C#CC2CC2)(C(F)(F)F)O1", "note": "(stereo not drawn)", "Potency": "inactive"},
      {"smiles": "CCCNC(=O)NS(=O)(=O)c1ccc(Cl)cc1", "Potency": "inactive"},
      {"smiles": "CCN1CCC[C@H]1CNC(=O)c1cc(S(N)(=O)=O)ccc1OC", "Potency": "inactive"},
      {"smiles": "C[N+](C)(C)CCCCCC[N+](C)(C)C", "Potency": "inactive"},
      {"smiles": "O=c1[nH]cnc2c1ncn2[C@H]1CC[C@@H](CO)O1", "Potency": "inactive"},
      {"smiles": "CCN(CC)CCNC(=O)c1ccc(N)cc1", "Potency": "inactive"},
      {"smiles": "O=C(O)c1c(Cl)c(Cl)c(Cl)c(Cl)c1-c1c2cc(I)c(=O)c(I)c-2oc2c(I)c(O)c(I)cc12", "Potency": "inactive"},
      {"smiles": "CCOC(=O)O[C@]1(C(=O)OCCl)CC[C@@H]2[C@H]3CCC4=CC(=O)C=C[C@]4(C)[C@@H]3[C@@H](O)C[C@@]21C", "Potency": "inactive"},
      {"smiles": "Clc1ccc(Cn2c(CN3CCCC3)nc3ccccc32)cc1", "Potency": "inactive"},
      {"smiles": "CCN(CC)CCOC(=O)c1ccc(N)cc1", "Potency": "inactive"}
    ]}
  ]
}
